PubChem BioAssay (NCATS)
Active and inactive are the calls of the source. Calls follow the shape of the dose curve; as a rule, active = well fitted inhibition curve with a large enough effect; inconclusive = small, poorly fitted or top-dose-only effect; inactive = flat fitted curve, though single readings scatter.

The compounds below were run on Nanoluciferase (engineered Oplophorus gracilirostris luciferase) (assay: Primary Nanoluciferase (NLuc) qHTS assay for identification of artifact compounds. (AID 1845222;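 also: 0% = DMSO and -100% = no enzyme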)). Conditions: NLuc-conditioned medium, Nano-Glo luminescence, 5 min; series mostly up to 54.1 µM; activity, negative = inhibition: at the top concentration.
In short: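 Diluted conditioned medium from NLuc-expressing S16 cells treated with compounds for 15 min at room temperature, then Nano-Glo substrate added; luminescence read after 5 min. Percent inhibition versus no-enzyme and DMSO controls fitted to 4-parameter Hill equation.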
For C=CC(C)(O)CC/C=C(\C)C(=O)O[C@@H]1[C@@H](O)[C@H](OC(C)(C=C)CC/C=C(\C)C(=O)O)O[C@H](CO)[C@H]1OC(=O)/C(C)=C/CCC(C)(O)C=C (stereo not given in full), the “activity, negative = inhibition” value was -1.04% [at 25.7 µM] (inactive). C=CC(C)(CCC=C(C)C)O[C@@H]1O[C@H](CO)[C@@H](O)[C@H](O)[C@H]1O (stereo not given in full) was tested, and the “activity, negative = inhibition” value was 3.84% (inactive). For C/C(=C\C1CCC(C)C2CCC3(C)OC123)C(=O)O (stereo not given), the “activity, negative = inhibition” value was -4.9% (inactive). For C=C(C)C1Cc2c(ccc3c2OCC(c2ccc(O)cc2O)C3)O1 (stereo not given), the “activity, negative = inhibition” value was -1.07% (inactive). In the case of COc1cccc(CN(C(=O)CC(C)(C)C)C2CC(C(=O)N3CCNCC3)N(Cc3ccc4c(c3)OCO4)C2)c1 (stereo not given), the “activity, negative = inhibition” value is reported as 2.31% (inactive). In the case of COc1cc(C(CO)C(OC2OC(CO)C(O)C(O)C2O)c2ccc(O)c(OC)c2)ccc1O (stereo not given), the “activity, negative = inhibition” value is reported as 2.33% [at 25.7 µM] (inactive). With C/C=C1/CC2C(=O)Nc3cc(O)c(OC)cc3C(=O)N2C1 (stereo not given) the “activity, negative = inhibition” value was -4.13% (inactive). For CC(C)=CCC(O)[C@](C)(O)C1[C@H](O)C[C@@]2(C)C3CC=C4C(C[C@H](O)[C@@H](O[C@@H]5O[C@H](CO)[C@@H](O)[C@H](O)[C@H]5O)C4(C)C)[C@]3(C)C(=O)C[C@]12C (stereo not given in full), the “activity, negative = inhibition” value was -3.64% [at 25.7 µM] (inactive). In the case of CCC(C)/C=C(C)/C=C/C1=CC2=CC(=O)C(C)(O)C(OC(C)=O)C2CO1 (stereo not given), the “activity, negative = inhibition” value is reported as -3.87% (inactive). CC[C@@H]1[C@H]2CCCCN3C(=O)C[C@H]([C@@H]4[C@H]1OC(=O)[C@H]4C)[C@@H]23 was tested, and the “activity, negative = inhibition” value was -0.912% (inactive). C/C(=C\CCC(C)CCO)C(=O)OC[C@H]1O[C@@H](O[C@@H]2OC=C(C(=O)O)[C@H]3CC[C@](C)(O)[C@@H]23)C(O)[C@@H](O)C1O (stereo not given in full) was tested, and the “activity, negative = inhibition” value was -2.2% [at 25.7 µM] (inactive). In the case of CC1=CC2=C(C)C(=O)C(C)(O)C(O)C2CO1 (stereo not given), the “activity, negative = inhibition” value is reported as -2.72% (inactive). For CC(=O)OC1CC(C(C)(C)O)OC2CCC3(C)OC4=C(C(=O)C=C5C(C)C(OC(C)=O)C6(C)C(C)OC546)C(O)C3C12C (stereo not given), the “activity, negative = inhibition” value was 1.38% [at 25.7 µM] (inactive). With CC(CC12CCCN1C(=O)C1CCCN1C2=O)OC(N)=O (stereo not given) the “activity, negative = inhibition” value was 3.93% (inactive). For CC(=O)O[C@@H]1C(O)C[C@@]2(C)C(CC[C@@H](C)C23Cc2c(O)cc4c(c2O3)CNC4=O)C1(C)C (stereo not given in full), the “activity, negative = inhibition” value was -1.82% [at 25.7 µM] (inactive). With CC(C)=CCC[C@](C)(O[C@@H]1O[C@H](CO[C@@H]2O[C@@H](CO)[C@H](O)[C@H]2O)[C@@H](O)[C@H](O)[C@H]1O)[C@H]1CC[C@]2(C)[C@@H]1[C@H](O)C[C@@H]1[C@@]3(C)CC[C@H](O[C@@H]4O[C@H](CO)[C@@H](O)[C@H](O)[C@H]4O[C@@H]4O[C@H](CO)[C@@H](O)[C@H](O)[C@H]4O)C(C)(C)[C@@H]3CC[C@]12C the “activity, negative = inhibition” value was 1.4% [at 25.7 µM] (inactive). For COc1c2c(c(C)c3c1C(=O)OC3)OC1(C)CC(O)C34OC(OC)(CC(O)C3(C)C1C2)OC4(C)C (stereo not given), the “activity, negative = inhibition” value was 4.19% [at 25.7 µM] (inactive). In the case of C[C@@H]1CC[C@]2(C(=O)O[C@@H]3O[C@H](CO[C@@H]4O[C@H](CO)[C@@H](O)[C@H](O)[C@H]4O)[C@@H](O)[C@H](O)[C@H]3O)CC[C@]3(C)C(=CCC4[C@@]5(C)CC[C@H](O)[C@](C)(C(=O)O)C5CC[C@]43C)[C@@H]2[C@]1(C)O (stereo not given in full), the activity, negative = inhibition is reported as 2.17% [at 11.6 µM] (inactive). For O=C(NCC(=O)N1CCCC1)Nc1ccc2ccccc2c1, the “activity, negative = inhibition” value was -1.45% (inactive). With CC1CCC2C(C)(C)[C@H](O)CC[C@]2(C)C12Cc1c(O)cc3c(c1O2)CN(C(CCC(=O)O)C(=O)O)C3=O (stereo not given in full) the “activity, negative = inhibition” value was 0.609% [at 25.7 µM] (inactive). In the case of COC(=O)c1cc(OC)cc(OC)c1C(=O)c1c(OC)cc2c(c1O)C1CCC(O)C(C)(O2)O1 (stereo not given), the “activity, negative = inhibition” value is reported as -0.493% [at 25.7 µM] (inactive). In the case of CN1CCCC1Cc1c[nH]c2ccc(CCS(=O)(=O)c3ccccc3)cc12 (stereo not given), the “activity, negative = inhibition” value is reported as 0.611% (inactive). With OCC1OC(Oc2cc(O)cc(/C=C/c3ccc(OC4OC(CO)C(O)C(O)C4O)cc3O)c2)C(O)C(O)C1O (stereo not given) the “activity, negative = inhibition” value was -2.54% [at 25.7 µM] (inactive). For Cc1cc(C(=O)N2Cc3cnn(C)c3Nc3ccccc32)ccc1CNC(=O)N1CCN(Cc2cc(O)cc(O)c2)CC1, the “activity, negative = inhibition” value was 2.68% (inactive). With CC(C)=CCC/C(C)=C/CO[C@@H]1O[C@H](CO[C@@H]2O[C@@H](CO)[C@H](O)[C@H]2O)[C@@H](O)[C@H](O)[C@H]1O the “activity, negative = inhibition” value was 4.43% [at 25.7 µM] (inactive). With H-DPPDPDRFYGMM-NH2 the “activity, negative = inhibition” value was 4.31% [at 25.7 µM] (inactive). O=c1[nH]ccc2nc(-c3ccc(CN4CCC(c5nc(-c6ccccn6)n[nH]5)CC4)cc3)c(-c3ccccc3)cc12 was tested, and the “activity, negative = inhibition” value was -8.79% (inactive). In the case of OCC(O)C(c1c[nH]c2ccccc12)c1c[nH]c2ccccc12 (stereo not given), the “activity, negative = inhibition” value is reported as -0.866% (inactive). CC1(CO)CCCC2(C)C3COC(=O)C3=CC(O)C12 (stereo not given) was tested, and the “activity, negative = inhibition” value was -2% (inactive). With Cc1ccc(-c2c(-c3nn(C)c4ncnc(N5CC[C@H](N6CCCCC6)C5)c34)cnn2C)cc1 the “activity, negative = inhibition” value was 0% (inactive). In the case of CCC1(O)CC2c3cc(OC)c(OC)cc3CCN2CC1CC(C)C (stereo not given), the “activity, negative = inhibition” value is reported as -8.7% (inactive). CC1OC(O[C@H]2CC[C@@]3(C)C(CC[C@]4(C)C3CC=C3C5CC(C)(C)CC[C@]5(C(=O)OC5OC(CO)C(OC6OCC(OC7OCC(O)C(O)C7O)C(O)C6O)C(O)C5O)CC[C@]34C)C2(C)C)C(O)C(O)C1OC1OC(CO)C(O)C(OC2OC(CO)C(O)C(O)C2O)C1O (stereo not given in full) was tested, and the activity, negative = inhibition was 0.21% [at 11.6 µM] (inactive). For CC(C)CC(c1c(O)c(C=O)c(O)c(C=O)c1O)C1CCC(C)(O)C2CC(C(C)(C)O)CCC12C (stereo not given), the “activity, negative = inhibition” value was 2.16% [at 25.7 µM] (inactive). For C=C1CCC2(C(=O)OC3OC(CO)C(O)C(O)C3O)CCC3(C)C(=CCC4C5(C)CCC(OC6OC(CO)C(OC7OC(C)C(O)C(O)C7O)C(OC7OCC(O)C(O)C7O)C6O)C(C)(C)C5CCC43C)C2C1 (stereo not given), the activity, negative = inhibition was 0.389% [at 11.6 µM] (inactive). C=C1CC[C@@]2(OC1)O[C@H]1CC3[C@@H]4CC=C5C[C@H](O[C@H]6OC[C@@H](O)C(O)[C@@H]6O[C@@H]6O[C@@H](C)[C@H](O)[C@@H](O[C@@H]7O[C@H](CO)[C@@H](O)[C@H](O)[C@H]7O)[C@H]6O)C[C@@H](O)[C@]5(C)C4CC[C@]3(C)[C@H]1[C@@H]2C (stereo not given in full) was tested, and the activity, negative = inhibition was -1.92% [at 11.6 µM] (inactive). C[C@@H]1O[C@@H](O[C@H]2[C@H](O)[C@@H](O)[C@H](OC[C@H]3O[C@@H](OC(=O)[C@]45CCC(C)(C)C[C@H]4C4=CCC6[C@@]7(C)C[C@@H](O)[C@H](O)[C@@](C)(CO)C7[C@H](O)C[C@@]6(C)[C@]4(C)CC5)[C@H](O)[C@@H](O)[C@@H]3O)O[C@@H]2CO)[C@H](O)[C@H](O)[C@H]1O (stereo not given in full) was tested, and the activity, negative = inhibition was 1.41% [at 11.6 µM] (inactive). For CNc1nc(C)nc(N[C@H]2CCC[C@@H](C(=O)NCc3ccc(C#N)cc3C(F)(F)F)C2)n1, the “activity, negative = inhibition” value was -0.127% (inactive). With C=C(CC/C=C(\C)C(=O)O)C1(O)CC=C(C)CC1 (stereo not given) the “activity, negative = inhibition” value was -0.467% (inactive). With O=C(O)/C=C/c1ccc(O[C@@H]2O[C@H](CO)[C@@H](O)[C@H](O)[C@H]2O)cc1 the “activity, negative = inhibition” value was 4.54% (inactive). In the case of Cc1occc(=O)c1O[C@@H]1O[C@H](CO)[C@@H](O)[C@H](O)[C@H]1O, the “activity, negative = inhibition” value is reported as 4.6% (inactive).
